# PubChem BioAssay (Tox21)
# A number with no mark means an inactive call. Activity calls are given as the source filed them. Calls follow the shape of the dose curve; as a rule, active = well fitted curve in the direction sought with a large enough effect in the repeat runs; inconclusive = weak or mixed curves; inactive = flat fitted curve, though single readings scatter.
# Assay: qHTS assay to test for compound auto fluorescence at 590 nm (red) in HepG2 cell free culture (AID 720684)
# Settings: cell-free medium autofluorescence, red 540/590 nm; series mostly up to 91.3 µM
# How it was run: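 Plate contents were MEM with 10% FBS plus test compound or DMSO, no cells. Fluorescence was recorded with 540 nm excitation and 590 nm emission.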
# % is scaled to controls: 0 for no effect and ±100 for the full control effect.
SMILES,outcome,"fluorescence, % of Rose Bengal"
C/C=C/C=C/CCCCCCCO,inactive,
Cc1cc(OI)c(C(C)C)cc1-c1cc(C(C)C)c(OI)cc1C,inactive,
CCCCN(CCCC)CCCOC(=O)c1ccc(N)cc1,,0.0643% [at 18.6 µM]
CCCCC1C(=O)N(c2ccccc2)N(c2ccc(O)cc2)C1=O (configuration not stated),,-0.239% [at 18.6 µM]
CC(C)(C)CC(C)(C)c1ccc(OCCO)cc1,inactive,
CC(C)(C)C(=O)O,inactive,
CCCCC/C(=C\c1ccccc1)CO,inactive,
C[N+]1(C)CCC(=C(c2ccccc2)c2ccccc2)CC1,,0.107% [at 18.6 µM]
CO[C@H]1C=CO[C@@]2(C)Oc3c(C)c(O)c4c(O)c(c5c(c4c3C2=O)=NC2(CCN(CC(C)C)CC2)N=5)NC(=O)/C(C)=C\C=C/[C@H](C)[C@H](O)[C@@H](C)[C@@H](O)[C@@H](C)[C@H](OC(C)=O)[C@@H]1C,inactive,
CCC(C)=O,inactive,
C[N+](C)(C)CCOC(N)=O,inactive,
CN1CCN(CCCN2c3ccccc3Sc3ccc(S(=O)(=O)N(C)C)cc32)CC1,,0.748% [at 18.6 µM]
CCCCCC=CCC=CCCCCCCCC(=O)OCC,inactive,
CCC(Cc1ccccc1)(C(=O)c1ccc(N2CCOCC2)cc1)N(C)C (configuration not stated),inactive,
CCOC(=O)[C@@H](C)Oc1ccc(Oc2nc3ccc(Cl)cc3o2)cc1,inactive,
CC(=O)[C@H]1CC[C@H]2[C@@H]3C[C@H](C)C4=CC(=O)CC[C@]4(C)[C@H]3[C@@H](O)C[C@]12C,,-0.145% [at 18.6 µM]

SMILES,outcome,"fluorescence, % of Rose Bengal"
CCc1c2c(nc3ccc(OC(=O)N4CCC(N5CCCCC5)CC4)cc13)-c1cc3c(c(=O)n1C2)COC(=O)[C@]3(O)CC,inactive,
CC(=O)CC(c1ccc([N+](=O)[O-])cc1)c1c(O)c2ccccc2oc1=O (configuration not stated),,0.571% [at 18.6 µM]
CC(C)(CCl)c1ccccc1,inactive,
CCC(C(=O)OCCN(CC)CC)c1ccccc1 (configuration not stated),inactive,
CCOC(=O)c1ccccc1C,inactive,
CC[C@@H]([C@H](C)O)n1ncn(-c2ccc(N3CCN(c4ccc(OC[C@@H]5CO[C@@](Cn6cncn6)(c6ccc(F)cc6F)C5)cc4)CC3)cc2)c1=O,inactive,
CCn1cc(C(=O)O)c(=O)c2cc(F)c(N3CCNCC3)nc21,,-0.483% [at 18.6 µM]
CNC(=S)NC,inactive,
CCCCOC(=O)CCS,inactive,
Fc1c(F)c(F)c(Br)c(F)c1F,inactive,
N#C/C(=C1\SCC(c2ccccc2Cl)S1)n1ccnc1 (configuration not stated),inactive,
CCC(C)(C)C1CCC(O)CC1 (configuration not stated),inactive,
O=S(=O)(c1ccccc1)c1ccc(Cl)cc1,inactive,
c1cnc2c(n1)CCCC2,inactive,
COC(=O)Nc1nc2ccc(C(=O)c3cccs3)cc2[nH]1,inactive,
O=C(Nc1ccc([N+](=O)[O-])cc1)Nc1ccc([N+](=O)[O-])cc1,inactive,
